The source of these data is the supplement of paper PMC10681739.

Assay [1] has as its target T1, ETS1 (UniProt P14921).
T1 sequence: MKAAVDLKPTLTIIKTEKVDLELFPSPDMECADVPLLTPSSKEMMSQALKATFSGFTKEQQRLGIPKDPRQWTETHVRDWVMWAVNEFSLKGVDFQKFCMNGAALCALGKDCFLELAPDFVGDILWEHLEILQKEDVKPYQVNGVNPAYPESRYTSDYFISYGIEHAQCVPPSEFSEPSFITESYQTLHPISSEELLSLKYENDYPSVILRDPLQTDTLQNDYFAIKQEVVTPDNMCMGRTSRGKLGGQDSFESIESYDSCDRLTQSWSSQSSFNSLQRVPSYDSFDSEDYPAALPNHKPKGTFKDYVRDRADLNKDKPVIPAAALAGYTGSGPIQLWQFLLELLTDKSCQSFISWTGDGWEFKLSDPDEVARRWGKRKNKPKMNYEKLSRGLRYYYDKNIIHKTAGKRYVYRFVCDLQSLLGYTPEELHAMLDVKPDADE
As to the kind of experiment: ETS1 binding intensity (PBM fluorescence), ETS1 alone (arbitrary fluorescence units); higher = stronger binding. The settings on record: ETS1 concentration 1 nM; RUNX1 concentration 0 nM.

For assay [2], the target named is RUNX1 (UniProt Q01196). As to the kind of experiment: RUNX1 binding intensity (PBM fluorescence), RUNX1 alone (arbitrary fluorescence units); higher = stronger binding. The settings on record: RUNX1 concentration 2 nM; ETS1 concentration 0 nM. As to the method:
(§1)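 Cooperative gcPBM on 36-bp genomic probes with neighbouring ETS1 and RUNX1 sites. Recombinant human RUNX1 (2 nM) was incubated alone or with ETS1 (25 nM) and detected with anti-RUNX1 antibody plus Alexa488 secondary. Values are medians over 4 replicate spots; the RUNX1+ETS1 data were normalised to the RUNX1-only data. The probes sit in constant array flanks that are not printed.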

Assay [3] concerns the target T1, ETS1. Nature of the assay: ETS1 binding intensity (PBM fluorescence) in presence of RUNX1, normalised to ETS1-only experiment (arbitrary fluorescence units); higher = stronger binding. To be noted: ETS1 concentration 1 nM; RUNX1 concentration 25 nM.
Assay [4] has as its target RUNX1 (UniProt Q01196). Nature of the assay: RUNX1 binding intensity (PBM fluorescence) in presence of ETS1, normalised to RUNX1-only experiment (arbitrary fluorescence units); higher = stronger binding. The settings on record: RUNX1 concentration 2 nM; ETS1 concentration 25 nM. The protocol:
as §1
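Wherever RUNX1 binding intensity (PBM fluorescence) in presence of ETS1, normalised to RUNX1-only experiment is given: Full-length recombinant human ETS1 or RUNX1 bound to double-stranded 36-bp genomic probes on microarrays, detected by protein-specific primary antibody and Alexa488 secondary, spot fluorescence as median of four replicate spots.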
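Wherever RUNX1 binding intensity (PBM fluorescence), RUNX1 alone is given: Full-length recombinant human RUNX1 bound to double-stranded 36-bp genomic probes on a high-density microarray, scored as Alexa488 fluorescence per spot via anti-RUNX1 antibody, median of four replicate spots.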

RUNX1, sequence (Q01196 whole entry): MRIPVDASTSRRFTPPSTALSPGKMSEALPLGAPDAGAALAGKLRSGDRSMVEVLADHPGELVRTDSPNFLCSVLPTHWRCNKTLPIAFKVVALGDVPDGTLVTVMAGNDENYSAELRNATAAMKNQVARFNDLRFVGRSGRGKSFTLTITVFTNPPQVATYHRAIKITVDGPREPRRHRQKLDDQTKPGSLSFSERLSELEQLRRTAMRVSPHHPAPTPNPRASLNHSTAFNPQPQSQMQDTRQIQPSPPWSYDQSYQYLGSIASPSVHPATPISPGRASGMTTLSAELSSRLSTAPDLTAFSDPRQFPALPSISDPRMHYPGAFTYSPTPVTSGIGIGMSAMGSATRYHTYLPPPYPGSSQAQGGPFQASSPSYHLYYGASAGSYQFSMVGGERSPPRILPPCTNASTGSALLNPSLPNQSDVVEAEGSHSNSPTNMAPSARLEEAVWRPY

Turning to GACACGTCTTTGGAAGGATGTGGTTGCCGTGGGTTT, the ETS1 binding intensity in assay [1] was 724; in assay [3] it was 5580. For the same sequence, the RUNX1 binding intensity came out at 786 in assay [2] and 880 in assay [4].

As to GCACAGGCCGGAAGGAAAAGGGTTGTGGGGCTCATT, the ETS1 binding intensity was determined as 1290 in assay [1] and 1180 in assay [3]. The RUNX1 binding intensity in assay [2] came to 814; in assay [4] it was 952.

As for GAGTTGCTTCCGGCCGTGTTGGTGGTCTGAATTGAG, the ETS1 binding intensity in assay [1] is 1590; in assay [3], 1830. For the same sequence, the figures for the RUNX1 binding intensity in assay [2] and in assay [4] were 802 and 1830, respectively.

As to CGAAGCCAGGAAATAAGGATAAACCACAGAAAGAAA, the ETS1 binding intensity was 1060 in assay [1] and 3180 in assay [3]. Besides, the RUNX1 binding intensity in assay [2] worked out at 1260; in assay [4], 2010.

With CAGATCTGAAAGGGAAGTGGTTTCAAGAGGGTTCTT, the ETS1 binding intensity in assay [1] amounted to 967; in assay [3] it was 1130. Moreover, the RUNX1 binding intensity was 729 in assay [2] and 865 in assay [4].

Regarding TTAGATGTGCCTACATCCTGACCTCAAAAACCTCTG, the ETS1 binding intensity in assay [1] was found to be 561; in assay [3], 767. Also, the RUNX1 binding intensity stood at 791 in assay [2] and 957 in assay [4].

Take GCAGAGAGGAGGGGATGTGGTTTCACAGCTTGCTCC: the ETS1 binding intensity was determined as 422 in assay [1] and 1720 in assay [3]. The figures for the RUNX1 binding intensity in assay [2] and in assay [4] were 835 and 937, respectively.

As to CTCTGAGCAGGAAGTGACAAAACCACGCAGGGCAGG, the ETS1 binding intensity in assay [1] amounted to 3150; in assay [3], 6770. For the same sequence, the RUNX1 binding intensity stood at 798 in assay [2] and 1160 in assay [4].

With TTGGTCAGCCTGCTTCCGGCTGTGGCTTCAGTTAGT, the figures for the ETS1 binding intensity in assay [1] and in assay [3] were 1770 and 1920, respectively. Further, the values for the RUNX1 binding intensity in assay [2] and in assay [4] were 774 and 1420, respectively.

With CCCAAGCTACGGAAGTTAAACCTCAAACATGAAATC, the values for the ETS1 binding intensity in assay [1] and in assay [3] were 1110 and 1420, respectively. Also, the RUNX1 binding intensity stood at 1040 in assay [2] and 1410 in assay [4].

CTGAAAAACCGGAAGTGGGTGGTTTGAAACGTAAAT: the values for the ETS1 binding intensity in assay [1] and in assay [3] were 18000 and 20800, respectively. Besides, the RUNX1 binding intensity in assay [2] is 776; in assay [4], 4130.

With GCAACAGCGATCCCCGGAAACCACAAGGCGAGATGT, the results for the ETS1 binding intensity in assay [1] and in assay [3] were 1660 and 5080, respectively. In addition, the RUNX1 binding intensity turned out to be 1680 in assay [2] and 2790 in assay [4].

Turning to GGTCTCACCGCTCTTCCGCTTGCGGTTTCGGGGGCC, the ETS1 binding intensity in assay [1] amounted to 780; in assay [3], 5370. Moreover, the RUNX1 binding intensity was 2320 in assay [2] and 4570 in assay [4].

With CTCCTCCCCCACTTCCTATTTTTACCGCAGTTGCAC, the ETS1 binding intensity in assay [1] was determined as 752; in assay [3], 1340. Besides, the RUNX1 binding intensity was 4960 in assay [2] and 7610 in assay [4].

As to GGCAGGAAAGAGCTGATGCATTTCAACCGCAGCCTG, the ETS1 binding intensity in assay [1] worked out at 520; in assay [3] it was 2430. For the same sequence, the RUNX1 binding intensity in assay [2] is 1110; in assay [4] it was 1040.

For ACCTCAGGTACCGGAAGACCACAATTCCCAGGAGTC, the figures for the ETS1 binding intensity in assay [1] and in assay [3] were 2950 and 4740, respectively. In addition, the RUNX1 binding intensity in assay [2] was found to be 965; in assay [4] it was 1740.

As for GTAAATAAAGAGGAAGTCCCTATGCGGGGGATGGGG, the ETS1 binding intensity in assay [1] was 1910; in assay [3] it was 2060. The RUNX1 binding intensity in assay [2] is 850; in assay [4], 884.

As to CCTCACTAACATCCTGTTGAGGTGTCCCACAAACCA, the ETS1 binding intensity in assay [1] was 1110; in assay [3], 1090. The RUNX1 binding intensity in assay [2] is 801; in assay [4], 1490.

On to CATGGTGGTGACGCAGGATGTGGTGGTGGTGTAGAA, for which the values for the ETS1 binding intensity in assay [1] and in assay [3] were 2600 and 5340, respectively. Also, the RUNX1 binding intensity is 707 in assay [2] and 937 in assay [4].

ACCATCCTGTAGTCTGTTAAGTGAGCAACCGCATTA: the ETS1 binding intensity in assay [1] is 447; in assay [3], 948. Besides, the figures for the RUNX1 binding intensity in assay [2] and in assay [4] were 1130 and 1900, respectively.

Turning to CCCTCTCTTCTTCCTCCCCCACCACAAAAGTCACAG, the ETS1 binding intensity in assay [1] is 550; in assay [3], 641. Further, the RUNX1 binding intensity stood at 2440 in assay [2] and 2280 in assay [4].

Turning to ACTCCTCCCGCTTCCGCTGCCGCAGCCGGTCGTAAC, the ETS1 binding intensity in assay [1] is 1280; in assay [3], 1680. In addition, the RUNX1 binding intensity is 1310 in assay [2] and 3470 in assay [4].

Take GAGGGCTGCTTCCTGCTCTGTGGAGGCCGCAGCGGG: the values for the ETS1 binding intensity in assay [1] and in assay [3] were 555 and 594, respectively. Moreover, the RUNX1 binding intensity in assay [2] stood at 682; in assay [4], 1270.

In the case of GTGGCGGGGCGGAAGTTCACATGTGTGGTATGTAGA, the ETS1 binding intensity in assay [1] came out at 2720; in assay [3] it was 5000. The RUNX1 binding intensity in assay [2] was 940; in assay [4], 1430.

Take CTCACCCCTGGAGGATGTGGGTTTCCAGGCTGACAG: the values for the ETS1 binding intensity in assay [1] and in assay [3] were 836 and 2130, respectively. The figures for the RUNX1 binding intensity in assay [2] and in assay [4] were 849 and 1190, respectively.
